Results: ChEMBL document CHEMBL4513216, “Probing the Open Global Health Chemical Diversity Library for Multistage-Active Starting Points for Next-Generation Antimalarials” (ACS Infect Dis, 2020)
Screen size: about 68,000 compounds; about 2,700 (4%) showed an effect of 50% or more. For the sample, strong results were picked, then their nearest neighbours and some compounds at random.

What follows are compounds tested on Plasmodium berghei (assay: Screen against P. berghei liver stage (PbLuc), transformed with Luciferase, at 2uM). Details: tested at 2 uM.
Format: functional, HepG2

Compound | INHIBITION [%]
O=C(O)CSc1nnc(-c2cn[nH]c2)n1-c1ccccc1Cl | 37.77
O=S1(=O)NCC2(CCCN(Cc3ccccn3)C2)Oc2ncccc21 (stereo not drawn) | -30.35
CO[C@H]1C(=O)N(C)C2(CCNCC2)[C@@H]1C(=O)Nc1ccccc1 | 36.1
COc1ccc(C(C)NCc2c[nH]nc2C)cc1OC (stereo not drawn) | 66.4
Cc1nc(O)c2nnn(C[C@H]3CCCN3C(=O)CCC3CCCC3)c2n1 | 6.57
CC(C)c1cccc(-n2cc(O)c(C(=O)O)n2)c1 | 50.61
CC(C)Cc1cc(NC(=O)c2ccccc2)n(C)n1 | 49.9
CCCc1noc(CCC(=O)N2CCCC2c2ccncc2)n1 (stereo not drawn) | -33.92
CCN(c1ccc(C(=O)N2CCC(C)CC2)cc1)S(=O)(=O)CC | 9.63
O=C(NCc1cc(C2CC2)n(C2CCCC2)n1)C1CC1 | 14.47
O=C1NCCCCC1NC(=O)N1CCc2ccccc21 (stereo not drawn) | 50.42
CSC1=Nc2c(cnn2-c2cccc(Cl)c2)C2=NCCCN12 | 18.15
Cc1cccc(CN2CCC(n3cc(CCO)nn3)CC2)c1C | 55.36
Cc1nc2c(c(=O)[nH]1)CN(Cc1ccc3c(c1)CCCN3C)CC2 | 30.25
COc1ncnc2c1CCN(c1cc(C(F)(F)F)ncn1)CC2 | 52.08
O=C(Cc1cccs1)N1CC[C@H]2[C@H]1CCN2Cc1cccnc1 | 7.33
Cc1ccc(C(=O)N2C[C@@H](NS(C)(=O)=O)[C@H](C(C)C)C2)cc1O | 51.72
CCCNC(=O)NC(=O)CN1C=Nc2ccccc2S1(=O)=O | -35.65
O=C(NCC(F)(F)F)C1CCCN(Cc2ccno2)C1 (stereo not drawn) | 20.32
O=C(Nc1ccccc1)[C@H]1O[C@H](CCN2CCNCC2)CC[C@@H]1O | 51.81
O=C1NCC(C(=O)Nc2ncc(Cc3cccc(F)c3)s2)N1 (stereo not drawn) | 3.06
Cc1ccc(C(C)NCc2cn(CCC(N)=O)c3ccccc23)cc1C (stereo not drawn) | 61.63
c1nc(N2CCCC2)ncc1CN1CCCC(CN2CCCCC2)C1 (stereo not drawn) | 52.45
Cc1n[nH]c(C)c1NC(=O)CN1CCOC(Cn2cccn2)C1 (stereo not drawn) | 37.52
CNc1cccc(C2CCCN(C(=O)c3cccnc3)C2)n1 (stereo not drawn) | -23.48

Compound | INHIBITION [%]
Cc1cnc(C(=O)N2CCC3(CC2)CC(c2ccccc2)C(=O)N3)cn1 (stereo not drawn) | -6.21
COc1ccc(-c2ccc(C(=O)NCCCC(N)=O)c(F)c2)c(F)c1 | 53.81
O=C(NCCNc1ncccn1)N1CCc2ccccc2C1 | -17.17
Cc1cc(-c2cnc(C3CC3)nc2CN(C)C(=O)c2ccccn2)on1 | 34.06
CC(=O)Nc1cccc(OCCNC(=O)N(C)Cc2ccncc2)c1 | -44.49
O=C(NCC(=O)N1CCN(c2ccccc2)CC1)c1sccc1C1CC1 | -31.42
COC(=O)CN(C(=O)C(C)c1c(F)cccc1F)c1cccc(C)n1 (stereo not drawn) | -23.76
O=C1CC[C@H]2CN(Cc3cccc(F)c3)CC[C@H]2N1CCc1c[nH]cn1 | -13.3
CCS(=O)(=O)N1CC(=O)N(CCCc2ccccc2)CC(O)C1 (stereo not drawn) | 12.44
O=C(NCC(=O)N1CCCC(n2cncn2)C1)OCc1ccccc1 (stereo not drawn) | 21.64
Cc1ncsc1C(=O)NC1CCN(Cc2ccc(C(F)(F)F)cc2)CC1 | 74.35
CCc1cn[nH]c1C1CCCN(C(=O)c2cc(C(C)C)on2)C1 (stereo not drawn) | 22.34
CO[C@@H]1CC[C@H]2[C@H]1OCCN2Cc1ccc(F)cc1 | 19.53
O=C(c1ccc(F)cc1Cl)N1CCC(Nc2cccnn2)CC1 | 8.37
COCC(=O)N1CCCC2(CCN(c3ccsc3)C2=O)C1 (stereo not drawn) | -68.7
CCN(Cc1cnc(NCc2ccccc2)nc1)C1CCS(=O)(=O)C1 (stereo not drawn) | -30.2
COCCn1ccc(NC(=O)Nc2ccccn2)n1 | -48.53
COCCn1ccc(=O)c(OCC(=O)Nc2cccc(Cl)c2)c1C | 6.41
Cc1cccc(CSc2nnc(C)n2CC(N)=O)c1 | 20.41
COc1ccc(-c2nc(C#N)c(N(C)C)o2)cc1S(=O)(=O)N(C)C | -36.29
COc1ccc(Cc2ncc3c(n2)CN(C(=O)CO)C3)cc1 | 6.39
Cc1cnn(CCC(=O)N2CCN(C(=O)C3CC3)[C@@H]3CS(=O)(=O)C[C@@H]32)c1 | 59.94
Cc1csc(C(=O)NCCN2CCC(c3cccs3)CC2)c1 | 18.23
CC(C)c1cccc(CSc2nnc(CN3CCCC3=O)o2)n1 | -12.97
CC(=O)N1CCC2(CC1)[C@@H]1CN(Cc3cccnc3)C[C@@H]1C(=O)N2C | 35.89

Compound | INHIBITION [%]
COc1ccccc1CNC(=O)CN(C)C(C)c1nccs1 (stereo not drawn) | 38.91
CN(C)C(=O)c1n[nH]c2c1CN(Cc1nccs1)CC2 | -8.84
COc1c(CNCCNC(=O)c2ccccc2F)c(C)nn1C | 67.69
Cc1ccc(CN2CCC3(CC(C(=O)NC4CCC4)=NO3)C2)o1 (stereo not drawn) | -27.21
CN(C)S(=O)(=O)c1csc(C(=O)N2CCSCC2)c1 | 68.33
Cc1cc(-c2cnc(N3CCCC(C)C3)nc2-c2cccnc2C)on1 (stereo not drawn) | -39.75
CC(O)(CN1CCN(CCO)CC1)c1cccc(C(F)(F)F)c1 (stereo not drawn) | -27.62
O=c1ccc2c(n1CC1CC1)CCC(NCc1cccs1)C2 (stereo not drawn) | -26.76
CCCC(=O)N1CCN(CCN(C)C)c2nc(C)ccc2C1 | 19.51
CS(=O)(=O)N1CC2(CCN(C(=O)c3csnn3)CC2)c2ccccc21 | 54.01
Cc1cc(C)n(CC2(CNC(=O)C(c3ccc(F)cc3)N(C)C)CC2)n1 (stereo not drawn) | -4.04
CC(C)c1nnc2n1CCN(C(=O)c1ccc3c(c1)CCC3)C2 | 9.17
O=C(NC1CC1)c1cc(NC(=O)N2CCCC2)ccc1Cl | 31.51
COc1ccc(C(=O)C2CCCN(Cc3cc(C)n[nH]3)C2)c(OC)c1 (stereo not drawn) | 15.08
Cc1cnc(NCc2cnn(C)c2)nc1-c1cnn(C)c1 | 10.13
CN(C)C(=O)CCCS(=O)(=O)Cc1cc(Cl)c2c(c1)OCO2 | 27.5
Cc1ncc2c(n1)CN(CC(=O)Nc1cc(C)on1)CC2 | 31.57
CCCn1ccnc1CN1CCc2[nH]cnc2C1Cc1ccccc1 (stereo not drawn) | -76.22
Cc1ccnc(NC(=O)c2[nH]nc(C(C)C)c2Br)c1 | 49.43
CCOC(=O)C(C)Nc1cccc(COCc2ccco2)c1 (stereo not drawn) | -5.44
NC(=O)C1(CCCc2ccncc2)CCCN1 (stereo not drawn) | 46.98
O=C(CCc1nc(C2CC2)no1)c1ccccc1 | 53.65
COc1ccc(C(=O)N2C[C@@H](C(=O)O)[C@H](c3ccccc3C)C2)c(O)c1 | -43.72
